HCV inhibitor – HCV inhibition; Huh7.5.1 HCVcc-Cre infection, luciferase reporter, 44 h; Potency, µM (top dose mostly 41.8 µM), without a hit: at the highest dose activity change, negative = inhibition, usual class: inhibitors; hit rate 3.4% among 340,000; AID 651820
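HCVcc-Cre virus at an moi near 0.5 was added right after compound to cells cultured 4 h from seeding (1,000 cells/well). Luciferase activity was determined 44 h later, 15 min after substrate addition at RT.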
RE007 growth inh – less growth of the S. pombe RE007 Vpr strain; S. pombe RE007 Vpr strain, BacTiter-Glo ATP luminescence, 24 h; AID 651644; hit rate 0.21% among 360,000; Potency, µM (doses to about 92.2 µM), for inactives: top-dose activity change, negative = less growth, actives largely listed as inhibitors; active = well fitted falling curve with a large enough effect; inconclusive = small, poorly fitted or top-dose-only effect; inactive = no such curve, though single readings can be large or run the other way; also: nearly all actives have a fitted effect of over 50% in size
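Fission yeast strain RE007, carrying one chromosomally integrated HIV-1 vpr copy, was seeded at OD 0.01 in PMG+AL medium with 23 nL pinned compound. After 24 h at 30 °C and 99% humidity, viability was read by BacTiter-Glo luminescence.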
FMDV inh – foot and mouth disease virus antiviral activity | hit rate 1.2% among 410,000 | Potency, µM (series often up to 57.9 µM), without a hit: at the highest dose activity change, negative = inhibition, most hits filed as inhibitors | FMDV antiviral cell-based qHTS; calls by dose curve; tested in HEK293T cells; also: read-out not given here; nearly all actives have a fitted effect of over 45% in size
LASV entry inh – inhibitors of Lassa virus binding or cell entry; Lassa virus pseudotype entry inhibition, cell reporter; Potency, µM (top dose mostly 37.9 µM), for the others: at the top dose activity change, negative = inhibition, most hits filed as inhibitors; hit rate 1.2% among 300,000; calls by dose curve; tested in HEK293 cells; also: nearly all actives have a fitted effect of over 50% in size
Sm TGR block – inhibitors of Schistosoma mansoni thioredoxin glutathione reductase. Q962Y6. purified TGR, DTNB reduction, TNB absorbance 405 nm. Potency, µM (titrated, usually from 114 µM), inactives show top-dose activity change, negative = inhibition, most hits filed as inhibitors. hit rate 3% among 360,000. AID 485364; also: nearly all actives have a fitted effect of over 60% in size
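Kinetic colorimetric format: TGR-catalysed, NADPH-driven DTNB reduction monitored via TNB absorbance. Enzyme dispensed at 20 nM; compound exposure 15 min at room temperature before reaction start.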
Marburg entry inh – Marburg virus entry inhibition. Marburg virus pseudotyped entry inhibition, cell reporter. Potency, µM (top dose mostly 37.8 µM), for inactives: top-dose activity change, negative = inhibition, most hits filed as inhibitors. hit rate 1.8% among 300,000. AID 540276; calls by dose curve; tested in HEK293 cells
Active calls of the source: *; u = inconclusive; x = not tested or not shown; ! = not confirmed by another sample; [ ] = another dose, or the depositor's remark. Shown are actives, neighbours in structure and some others; about 7.2% of the full set was active somewhere. Unless noted, calls follow the shape of the dose curve; as a rule, active = well fitted curve in the direction sought with a large enough effect; inconclusive = small, poorly fitted or top-dose-only effect, or another doubt; inactive = no such curve, though single readings can be large; an effect the other way counts as inactive or inconclusive. % is scaled to controls: 0 for no effect and ±100 for the full control effect; potency is read from the fitted curve at half-maximal effect.

SMILES | HCV inhibitor | RE007 growth inh | FMDV inh | LASV entry inh | Sm TGR block | Marburg entry inh
CCOC(=O)c1c(NC(C)=O)sc2c1CCC(C=O)=C2Sc1ccccc1 | 2.8µM* | 1% | u | u | u | u
S=C(Nc1ccc2nsnc2c1)N1CCCC1 | -6% | 4% | 85% | 12% | 40µM* | 21%[46.1 µM]
C=CCn1c(N2CCN(c3ccc(OC)cc3)CC2)nc2c1c(=O)n(C)c(=O)n2C | u | 4% | 28µM* | u | -2% | u
COc1cccc(OCc2cc(C3Nc4ccccc4C(=O)N3Cc3ccco3)ccc2OC)c1 (stereo unspecified) | u | 2% | -21% | 8.9µM* | 18µM* | u
O=C(O)c1ccc(-n2c(-c3ccccc3)n[nH]c2=S)cc1 | 1% | 15% | 16% | -7% | -17% | 13%
CCCc1nc2sc3c(c2c(=O)n1NC(=O)CCC(=O)OC)CCCC3 | -10% | -16% | -17% | -13% | 2% | -8%[46.1 µM]
CN(Cc1ccccc1)C(NC(=O)c1ccco1)C(Cl)(Cl)Cl (stereo unspecified) | 7% | 6% | -16% | x | u | x
O=C(Nc1ccc(C(=O)N2CCC(N3CCCC3)CC2)cc1)c1ccc(Br)o1 | 9% | -15% | -23% | x | 25µM* | x
COC(=O)c1ccccc1NC(=O)[C@H]1COc2ccccc2O1 | x | x | x | x | x | -32%
COc1ccc(CCNC(=O)CCc2c(C)nc3c4c(C)cc(C)nc4nn3c2C)cc1OC | x | x | -15% | 5%[46.1 µM] | 3% | 20%[46.1 µM]
CCOc1ccccc1NC(=O)Nc1nnc(N(C)Cc2ccccc2)s1 | x | x | -11% | 16%[46.1 µM] | 2% | 1%[46.1 µM]
COc1cccc(CN2CCNC(=O)C2CC(=O)NC2CCCC2)c1OC (stereo unspecified) | -2% | 2% | -9% | 7% | u | -16%
O=C(Nc1cc(-c2ccc(F)c(F)c2)no1)c1ccccc1F | x | x | 29% | 17%[46.1 µM] | -12% | u
CCN(CC)c1ccc(/C=N/Nc2ccccc2)c(O)c1 | -18% | -8% | 26% | 2% | 10µM* | u
CCCCc1nn2c(=O)cc(COC(=O)c3ccccc3NC(=O)C3CCCCC3)nc2s1 | x | x | -15% | -4%[46.1 µM] | 1% | x
CCOC(=O)c1c(-c2ccccc2)c2cc(OC)ccc2n1CCCN(C)C | 14µM* | 4% | -13% | x | 1% | x
Cc1cc(C)nc(SCNC(=O)c2ccccc2)n1 | 5% | 0% | -16% | 22%[14.3 µM] | u | -5%
CN(C)c1cccc(NC(=O)C2(C)Cc3c(-c4cccnc4)ccnc3O2)c1 (stereo unspecified) | x | -10%[18.4 µM] | 3% | x | x | x
O=C(Nc1ccc(C(=O)OC[C@@H]2CCCN3CCCC[C@H]23)cc1)c1cccc(Br)c1 | 11µM* | 2% | -4% | -6% | -3% | 9.2µM*
O=C(CN1CCC(C(=O)c2ccc(F)cc2)CC1)Nc1ccc(F)cc1 | 10µM* | -9% | u | u | 0% | u
COc1ccc(C(=O)NC(=S)Nc2ccc(CN3CCOCC3)cc2)cc1Br | -5% | -3% | u | x | 14µM* | x
CCOC(=O)c1c(NC(=O)C2c3ccccc3Oc3ccccc32)sc(C(=O)N(CC)CC)c1C | 7.1µM* | -20% | u | u | 37% | 13µM*
CCn1c(=O)c(C(=O)NNC(=O)c2ccccc2Cl)c(O)c2ccccc21 | 14µM* | -21% | -23% | u | 9% | 1%[46.1 µM]
N#CCSc1ccc(S(=O)(=O)N2CCOCC2)cn1 | 4% | 6% | -6% | 13%[46.1 µM] | x | 16%[46.1 µM]
COc1ccc2cc(CN(Cc3ccco3)C(c3nnnn3C3CCCCC3)C(C)C)c(=O)[nH]c2c1 (stereo unspecified) | u | -16% | 16µM* | 8% | u | 0%
SMILES | HCV inhibitor | RE007 growth inh | FMDV inh | LASV entry inh | Sm TGR block | Marburg entry inh
CCOC(=O)N1CCN(C(=O)CN(c2cccc(Cl)c2C)S(=O)(=O)c2ccc(C)cc2)CC1 | x | x | 3% | u | -2% | u
O=C(NNc1ccccc1Br)C(O)(c1cccc(C(F)(F)F)c1)c1cccc(C(F)(F)F)c1 | u | 1% | 35µM* | u | 5% | u
CC(=O)c1c2c3c(c(Br)ccc3n(C)c1=O)C(=O)c1ccccc1-2 | -6% | 2% | -13% | -17% | -32% | 0%[46.1 µM]
C=CCNC(=O)Nc1ccc(F)cc1F | 12% | 1% | -6% | u | 10% | u
COc1ccc(C(=O)O/N=C(\N)Cc2ccc(Cl)cc2)cc1OC | 32µM* | u | u | 11µM* | -10% | u
CCCS(=O)(=O)c1nc(S(=O)(=O)c2ccc(C)cc2)c(NCc2ccco2)s1 | u | -17% | 11% | u | 18µM* | u
CCOC(=O)c1cc(-c2ccccc2)nc2c1c(C)nn2-c1ccccn1 | 10µM* | 20% | 0% | -22% | -1% | u
COc1cc(C2c3c(n[nH]c3C)C(=O)N2c2ccc(C)cc2)ccc1O (stereo unspecified) | 11% | 23% | 0% | -18% | u | -3%
COc1ccccc1N1CCN(C(=O)c2ccc3nc(-c4ccco4)c(-c4ccco4)nc3c2)CC1 | 11µM*! | 22% | u | u | 14µM* | 21µM*
Cc1cc(NS(=O)(=O)c2ccc(NC(=O)c3ccccc3F)cc2)nc(C)n1 | x | x | 48% | 13%[46.1 µM] | 1% | 22%[46.1 µM]
COc1ccccc1Cn1c(=S)[nH]c2cc(C(=O)NCC3CCCO3)ccc2c1=O (stereo unspecified) | u | -16% | 25µM* | u | 7% | u
CCOc1cccc(/C=N/NC(=O)c2cccnc2)c1O | u | 38% | 52% | x | -1% | x
CC(Nc1nc(-c2ccc3c(c2)NC(=O)CO3)cs1)c1ccccc1 (stereo unspecified) | 11µM* | 20% | -17% | -14% | u | u
O=C(/C=C/c1ccco1)N1CCc2ccccc21 | -18% | u | -45% | u | 7.9µM* | u
Cc1c(C(=O)NCc2cccs2)oc2ccc(Br)cc12 | -2% | -16% | 41% | u | -3% | 7.3µM*
Cn1cccc1CNC(=O)Nc1ccccc1 | -9% | 21% | 92% | u | -25% | 17%
Cc1ccc(CN2CCNC(=O)C2CC(=O)N(Cc2c(C)nn(C)c2C)C2CC2)o1 (stereo unspecified) | 8% | 7% | 0% | 3% | 32µM* | -4%[46.1 µM]
Cc1ccc2nc(NC(=S)NC(=O)c3ccc(OC(C)C)cc3)sc2c1 | -6% | -5% | 1% | x | 0.71µM* | -7%
O=C(COC(=O)/C=C/c1ccco1)Nc1ccccc1 | -21% | -16% | 15% | 19%[46.1 µM] | 56µM* | u
CC1(C)CC2(CC(c3ccc(F)cc3)c3ccc(O)cc3O2)NC(=S)N1 (stereo unspecified) | -23% | 18% | u | x | 1% | x
CN(C(=O)Oc1ccc([N+](=O)[O-])cc1)c1ccccc1 | 7% | -5% | 6% | -19% | 8% | u
O=C(Nc1cccnc1)c1cc(-c2ccc(Cl)cc2)on1 | 18% | -8% | 55% | 21%[46.1 µM] | -2% | 14%[46.1 µM]
COc1ccc(NC(=O)C2C3C=CC(C3)C2C(=O)O)cc1 (stereo unspecified) | 11% | -1% | -23% | x | -17% | x

Screening results from PubChem BioAssay.
